Holding throughout (test): PBM binding z-score (relative to random genomic background probes); higher = stronger binding; sequences stand for … in GC…GCGATTGACAGCGTAGAATGAAGG
Test [1] deals with FXR:RXRa (NR concentration 270 nM, RXRa partner concentration 90 nM). In short, it runs like this:
(§1)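 For binding z-scores, the reference was random background probes on custom Agilent 4×180K protein-binding microarrays. These arrays were incubated 1 h with ligand-free nuclear receptor dimers in PBS pH 7.4, 2% milk, 0.02% Triton X-100, 1 mM DTT, 0.2 mg/mL BSA and 0.4 mg/ml salmon testes DNA. Fluorescence was scanned after antibody detection of each partner (one per run) and regression-normalized.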

Test [2] has as its system LXRa:RXRa (NR concentration 270 nM, RXRa partner concentration 90 nM). In short, it runs like this: as §1
In test [3] the test system is LXRa homodimer (NR concentration 270 nM). The procedure, abridged:
as §1

Test [4] has as its system LXRb:RXRa (NR concentration 270 nM, RXRa partner concentration 90 nM). In short, it runs like this:
as §1

The test system of test [5] is LXRb homodimer (NR concentration 270 nM). The procedure, abridged:
as §1

Test [6] concerns PPARa:RXRa (NR concentration 270 nM, RXRa partner concentration 90 nM). The procedure, abridged:
as §1

For test [7], the system named is PPARg:RXRa (NR concentration 180 nM, RXRa partner concentration 90 nM). The procedure, abridged:
as §1

Test [8] relates to PPARg:RXRa 270nM:90nM, anti-RXR (NR concentration 270 nM, RXRa partner concentration 90 nM). In short, it runs like this: as §1
The subject of test [9] is PPARg:RXRa 30nM:10nM, anti-RXR (NR concentration 30 nM, RXRa partner concentration 10 nM). In short, it runs like this:
as §1

The subject of test [10] is PPARg:RXRa 90nM:30nM, anti-RXR (NR concentration 90 nM, RXRa partner concentration 30 nM). The procedure, abridged: as §1
Test [11] relates to PPARg:RXRa DBDmut IVT, anti-RXR (DBD mutation: RXRa K156A/R161A, NR concentration 270 nM, RXRa partner concentration 90 nM). The procedure, abridged:
as §1

The test system of test [12] is PPARg:RXRa IVT, anti-PPARg (NR concentration 270 nM, RXRa partner concentration 90 nM). In short, it runs like this: as §1
Test [13] has as its system PPARg DBDmut:RXRa IVT, anti-PPARg (DBD mutation: PPARg1 K132A/R137A, NR concentration 270 nM, RXRa partner concentration 90 nM). The procedure, abridged:
as §1

Test [14] deals with PPARg DBDmut IVT, anti-PPARg (DBD mutation: PPARg1 K132A/R137A, NR concentration 270 nM). The procedure, abridged: as §1
Test [15] concerns PPARg homodimer (NR concentration 180 nM). The procedure, abridged: as §1
The test system of test [16] is PXR:RXRa (NR concentration 270 nM, RXRa partner concentration 90 nM). The procedure, abridged: as §1
In test [17] the test system is PXR homodimer (NR concentration 270 nM). The procedure, abridged: as §1
In test [18] the test system is RARa:RXR (NR concentration 270 nM, RXRa partner concentration 90 nM). The procedure, abridged:
as §1

In test [19] the test system is RARa homodimer (NR concentration 270 nM). In short, it runs like this:
as §1

The subject of test [20] is RARb:RXRa (NR concentration 270 nM, RXRa partner concentration 90 nM). The procedure, abridged: as §1

We go through seven sequences from the supplement of paper PMC6555819.

As to TCGAGTAGGTTAGTCGGGGCATCCAGCCAACATA, the PBM binding z-score in [1] was 0.256; in test [2], 0.187; in [3], -0.411; in [4], 0.296; in [5], -1.13; in test [6], 0.822. The PBM binding z-score is -0.0152 in [7]; 0.685 in test [8]; 0.993 in [9]; 0.766 in test [10]; 2.28 in [11]; 2.09 in test [12]. The PBM binding z-score is -0.561 in test [13]; 0.0213 in [14]; -0.139 in test [15]; 0.0331 in test [16]; -0.0889 in [17]; 0.263 in test [18]. In addition, the figures for the PBM binding z-score in [19] and in test [20] were -0.138 and 0.628, respectively.
Take CCTGCTAGGTCAATGATCAGCTAAAGCAGCTCGC: the PBM binding z-score in test [1] is 2.71; in test [2] it was 1.96; in [3], -0.345; in test [4], 1.3; in test [5], -0.139; in test [6] it was 2.62. Moreover, the PBM binding z-score in test [7] is 1.98; in [8], 2.46; in test [9], 0.000172; in test [10] it was 1.24; in [11] it was 4.45; in test [12], 3.19. Besides, the PBM binding z-score in test [13] was -0.369; in test [14], -0.701; in test [15], 1.17; in [16], 0.559; in test [17], -0.751; in [18], 1.13. Moreover, the figures for the PBM binding z-score in test [19] and in test [20] were -0.385 and 3.62, respectively.
For the sequence ACTTACGGGTCAACGAGGTTATAACACGCGTATA, the PBM binding z-score in [1] was determined as 7.16; in test [2], 5.41; in test [3] it was 1.28; in [4], 5.13; in test [5] it was 1.29; in test [6] it was 5.9. In addition, the PBM binding z-score in [7] amounted to 5.93; in test [8], 5.54; in test [9], 2.6; in test [10] it was 4.07; in [11], 3.68; in test [12] it was 4.21. For the same sequence, the PBM binding z-score in test [13] stood at 3.33; in test [14] it was 2.76; in [15] it was 4.28; in [16], 5.81; in test [17], 4.42; in test [18], 5.84. The PBM binding z-score stood at 2.39 in test [19] and 4.37 in test [20].
Consider TCTAGTTGGTGAAAGGTCACACACTCGAAATGCG, for which the PBM binding z-score in test [1] turned out to be 5.7; in [2], 5.73; in [3] it was 3.63; in test [4], 5.31; in test [5], 1.6; in test [6], 6.32. The PBM binding z-score in test [7] was found to be 10.8; in test [8], 9.75; in test [9], 9.91; in test [10] it was 11.4; in [11] it was 2.69; in test [12], 5.86. Besides, the PBM binding z-score in test [13] was found to be 2.76; in [14], 2.05; in test [15], 7.7; in test [16] it was 5.97; in test [17], 2.06; in [18], 7.3. Moreover, the PBM binding z-score was 4.58 in test [19] and 4.79 in test [20].
For the sequence TCGAGTAGGTTAGTCGGGGTATTCAGCCAACATA, the PBM binding z-score in [1] is 0.000404; in test [2], -0.0351; in test [3] it was -0.315; in [4] it was 0.411; in test [5] it was -0.451; in test [6], 0.421. The PBM binding z-score in test [7] is -0.245; in test [8], 0.44; in test [9] it was 1.24; in test [10] it was 0.688; in test [11] it was 2.12; in test [12], 1.56. Further, the PBM binding z-score was -0.225 in test [13]; -0.287 in [14]; -0.0532 in [15]; -0.197 in test [16]; -0.205 in test [17]; 0.128 in test [18]. Moreover, the PBM binding z-score in test [19] was -0.0281; in test [20], 0.0838.
With AGTATGAGGTTATTAAGATCAGGGAATTGCGGTC, the PBM binding z-score in [1] turned out to be 1.55; in test [2], 1.75; in test [3], 0.568; in [4], 1.52; in test [5] it was 0.578; in test [6] it was 2.12. Moreover, the PBM binding z-score in test [7] amounted to 0.776; in [8], 1.12; in test [9], 0.453; in test [10] it was 0.816; in [11], 0.549; in test [12], 1.51. In addition, the PBM binding z-score in [13] was determined as 1.49; in [14], 0.314; in [15], 1.11; in test [16] it was 1.5; in test [17] it was 0.942; in test [18], 1.55. Further, the PBM binding z-score was found to be 1.05 in [19] and 1.4 in test [20].
For the sequence CCGACTGGGGCATAAGGTTATCATAAGCCAGCCC, the PBM binding z-score in test [1] was 0.297; in test [2], 0.921; in [3], -0.134; in test [4] it was 0.498; in test [5], -1.15; in test [6], 1.94. In addition, the PBM binding z-score in [7] stood at 2.31; in [8], 3.06; in test [9], 1.39; in [10] it was 3.18; in test [11], 2.88; in test [12] it was 3.27. Moreover, the PBM binding z-score in test [13] is -0.987; in [14], -0.567; in [15] it was 1.33; in test [16], 0.386; in test [17], 0.0103; in test [18], 1.34. Further, the PBM binding z-score in [19] was -0.22; in [20], 1.32.
